A selection: hits, their analogues and other compounds. The true share with any hit is near 11%.
hNpr1 antagonist – blocks ANP-stimulated signaling of human Npr1 receptor; P16066; HEK293 hNpr1 GloSensor cGMP, ANP-stimulated luminescence; Potency, µM (titrated, usually from 46.3 µM), without a hit: at the highest dose activity change, negative = inhibition, most hits filed as inhibitors; 76,000 compounds, 1.6% hits; calls by dose curve; also: % is scaled to controls: 0 for no effect and ±100 for the full control effect; nearly all actives have a fitted effect of over 60% in size
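HEK293 cells stably expressing human Npr1 and cGMP GloSensor pGS-40F, loaded 2 h with 2% GloSensor reagent, given compound 30 min at room temperature. Luminescence read before and 20 min after 0.1 nM hNppA.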
HEK cytotox – kills HEK 293 cells | 94,000 compounds, 6.6% hits | Potency, µM (highest dose often 115 µM), inactives show at the highest dose activity change, negative = cytotoxicity, hits mostly inhibitors | HEK 293 viability, ATP luminescence (CellTiter-Glo), 48-72 h; also: % is scaled to controls: 0 for no effect and ±100 for the full control effect; nearly all actives have a fitted effect of over 60% in size
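HEK 293 cells seeded at 250 cells/well were exposed to compound for 48 or 72 hr at 37 degree Celsius. Viability taken as ATP content by CellTiter-Glo luminescence.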
FLuc inh-1 – blocks purified firefly luciferase enzyme activity; P08659; purified P. pyralis luciferase, luminescence, biochemical; Potency, µM (highest dose often 115 µM), hits mostly inhibitors; 76,000 compounds, 2.5% hits; AID 1347043; also: % is scaled to controls: 0 for no effect and ±100 for the full control effect; nearly all actives have a fitted effect of over 65% in size
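Inhibitors were tested against purified firefly luciferase in a biochemical, low-substrate format (both substrates at 10uM) and luminescence measured with a CCD imager.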
NIH3T3 tox – cytotoxic compounds in NIH 3T3 cells. NIH 3T3 viability, CellTiter-Glo ATP luminescence, 48-72 h. 94,000 compounds, 4.3% hits. AID 1345082. Potency, µM (titrated, usually from 96.7 µM), for the others: top-dose activity change, negative = cytotoxicity, usual class: inhibitors; also: % is scaled to controls: 0 for no effect and ±100 for the full control effect; nearly all actives have a fitted effect of over 55% in size
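Mouse fibroblast NIH 3T3 cells, 400 per well, received compound via pintool and were incubated for 48 or 72 hr prior to CellTiter-Glo ATP luminescence measurement.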
FLuc SDR no ATP – binders stabilizing firefly luciferase, without ATP; shares compounds with FLuc inh-1; Potency, µM (top dose mostly 32.7 µM), without a hit: at the top dose activation (signal gain), hits mostly activators; 1,300 compounds, 7.8% hits; Purified FLuc-C-HiBiT, Nano-Glo HiBiT luminescence, no ATP; also: nearly all actives have a fitted effect of over 55% in size
FLuc SDR ATP – binders stabilizing firefly luciferase, plus ATP | shares compounds with FLuc inh-1 | AID 1963319 | 1,300 compounds, 8.7% hits | purified FLuc-C-HiBiT + ATP, HiBiT complementation luminescence | Potency, µM (titrated, usually from 32.7 µM), inactives show at the top dose activation (gain of signal), hits mostly activators;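 also: signal reports ligand binding via conformational change of the enzyme rather than luciferase catalysis; % of control where 0% means no effect; nearly all actives have a fitted effect of over 55% in size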
FLuc inh-2 – inhibitors of firefly luciferase enzymatic activity | shares compounds with FLuc inh-1 | purified FLuc-C-HiBiT enzyme, luciferin luminescence | Potency, µM (doses to about 32.7 µM), for inactives: at the top dose activity change, negative = inhibition, usual class: inhibitors | 1,300 compounds, 42% hits | AID 1963320; also: % is scaled to controls: 0 for no effect and ±100 for the full control effect; nearly all actives have a fitted effect of over 70% in size
Npr1 antag conf – hNpr1 antagonism, confirmation assay. Potency, µM (series often up to 57.6 µM), for the others: top-dose activity change, negative = inhibition, most hits filed as inhibitors. HEK293 hNpr1 cGMP GloSensor luminescence, ANP-stimulated. shares compounds with hNpr1 antagonist. 1,400 compounds, 76% hits. AID 1347044; calls by dose curve; also: nearly all actives have a fitted effect of over 70% in size
NPR2 antag – antagonizes human Npr2, subtype selectivity check | shares compounds with hNpr1 antagonist | HEK293 hNpr2 GloSensor cGMP luminescence, CNP-stimulated | Potency, µM (series often up to 57.6 µM), for inactives: at the top dose activity change, negative = inhibition, hits mostly inhibitors | 1,400 compounds, 67% hits; calls by dose curve; also: nearly all actives have a fitted effect of over 70% in size
Target sequence (P20594 whole entry, looked up): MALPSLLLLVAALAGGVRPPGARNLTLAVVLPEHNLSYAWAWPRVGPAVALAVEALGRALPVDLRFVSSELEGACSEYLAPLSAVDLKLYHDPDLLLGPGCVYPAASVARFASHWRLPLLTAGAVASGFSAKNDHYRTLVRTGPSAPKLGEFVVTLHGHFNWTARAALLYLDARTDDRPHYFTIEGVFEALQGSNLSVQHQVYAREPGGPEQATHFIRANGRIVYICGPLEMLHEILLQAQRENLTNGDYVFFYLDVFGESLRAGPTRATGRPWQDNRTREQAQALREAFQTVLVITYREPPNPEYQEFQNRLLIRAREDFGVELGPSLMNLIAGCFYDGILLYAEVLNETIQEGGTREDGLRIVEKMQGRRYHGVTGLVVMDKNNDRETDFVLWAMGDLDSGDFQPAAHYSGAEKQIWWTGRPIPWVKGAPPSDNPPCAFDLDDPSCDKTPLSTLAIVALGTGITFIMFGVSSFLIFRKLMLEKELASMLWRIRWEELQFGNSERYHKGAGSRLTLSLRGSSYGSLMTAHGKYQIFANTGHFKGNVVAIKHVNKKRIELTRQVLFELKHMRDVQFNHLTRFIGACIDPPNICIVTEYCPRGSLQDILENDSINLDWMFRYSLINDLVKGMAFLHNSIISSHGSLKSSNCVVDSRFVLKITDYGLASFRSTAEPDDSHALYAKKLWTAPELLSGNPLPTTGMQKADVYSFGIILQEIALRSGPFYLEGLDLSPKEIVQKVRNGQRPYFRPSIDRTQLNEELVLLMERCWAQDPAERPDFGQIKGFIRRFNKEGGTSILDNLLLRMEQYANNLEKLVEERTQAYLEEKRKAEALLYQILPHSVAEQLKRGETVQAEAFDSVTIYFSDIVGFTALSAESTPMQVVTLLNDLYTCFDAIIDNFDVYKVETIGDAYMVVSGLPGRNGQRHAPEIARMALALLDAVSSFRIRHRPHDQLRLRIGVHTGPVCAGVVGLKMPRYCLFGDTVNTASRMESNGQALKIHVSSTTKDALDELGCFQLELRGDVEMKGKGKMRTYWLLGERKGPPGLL
FLuc inh counter – counter-screen for Npr1 antagonists: firefly luciferase inhibitors; AID 1347047; Potency, µM (series often up to 57.6 µM), inactives show at the top dose activity change, negative = inhibition, actives largely listed as inhibitors; purified FLuc enzyme, luminescence, Km substrate; 1,400 compounds, 0.7% hits; shares compounds with hNpr1 antagonist; also: 0% is about no effect
GloSensor cGMP – counter-screen for Npr1 antagonists: GloSensor control cell line | shares compounds with hNpr1 antagonist | HEK293 GloSensor cGMP, SNP-stimulated, luminescence | Potency, µM (series often up to 57.6 µM), for the others: at the top dose activity change, negative = inhibition, actives largely listed as inhibitors | 1,400 compounds, 69% hits; calls by dose curve; also: % is scaled to controls: 0 for no effect and ±100 for the full control effect; nearly all actives have a fitted effect of over 70% in size
* = called active by the depositor; i = inactive; ? = inconclusive; · = not tested or not shown; [ ] = remark or other dose. Unless noted, calls follow the shape of the dose curve; as a rule, active = well fitted curve in the direction sought with a large enough effect; inconclusive = small, poorly fitted or top-dose-only effect, or another doubt; inactive = no such curve, though single readings can be large; an effect the other way counts as inactive or inconclusive. Potency is read from the fitted curve at half-maximal effect.

SMILES	hNpr1 antagonist	HEK cytotox	FLuc inh-1	NIH3T3 tox	FLuc SDR no ATP	FLuc SDR ATP	FLuc inh-2	others
Cc1ccc2nc(C(=O)N3CCCC3c3cc(C(C)C)on3)cn2c1 (stereo not drawn)	0%	-9%	10µM*	-13%	27%	15%	?
COc1ccc(-c2cnc(Nc3cccc(N[S+](C)(=O)[O-])c3)c3c2CCO3)cn1	0%[70.6 µM]	89µM*	14µM*	?	16%[49.3 µM]	12%[49.3 µM]	?
O=C1OCC2=C1C(c1ccc(Cl)cc1)NC(=O)N2CC(=O)N1CCC(Cc2ccccc2)CC1 (stereo not drawn)	13µM*	28µM*	i	?	·	·	·	Npr1 antag conf=19µM*;NPR2 antag=24µM*;FLuc inh counter=-1%;GloSensor cGMP=19µM*
O=C(Cc1cccc(Cl)c1)N1CCn2c(nnc2-c2ccccc2)C1	-24%	-21%	2.8µM*	?	14%	19%	?
CNc1ccc2cc(-c3nc4ccc(C(=O)O)cc4s3)ccc2c1	·	·	·	·	1.1µM*	0.014µM*	0.007µM*
CCOC(=O)CN1C(=O)CN(S(C)(=O)=O)CCC(OC)c2ccccc21 (stereo not drawn)	·	-1%	·	?	·	·	·
Cc1cc(NC(=O)Cc2c[nH]c3ncc(-c4ccccc4C)cc23)n(C)n1	16µM*	?	i	?	·	·	·	Npr1 antag conf=31µM*;NPR2 antag=28µM*;FLuc inh counter=0%[86.2 µM];GloSensor cGMP=28µM*
O=C(c1ccncc1)N1CC2CCC(C1)N2Cc1ccc(-c2ccccc2)cc1	?	?	i	?	·	·	·	Npr1 antag conf=4.3µM*;NPR2 antag=5.4µM*;FLuc inh counter=-3%;GloSensor cGMP=4.8µM*
CNC(=O)[C@H]1C[C@]2(CCCCNC2=O)N(C(=O)c2ccco2)[C@H]1c1ccccc1	·	-18%	·	?	·	·	·
Clc1ccc(-c2cc3c(cn2)CN(Cc2ccncc2)CCN3)cc1	?	89µM*	2.2µM*	?	31%[49.3 µM]	?	16µM*
O=C(NC1CCCCC1)C1CN(S(=O)(=O)c2cc(F)ccc2F)CC12CCOCC2 (stereo not drawn)	2%	4%	i	-17%	·	·	·
O=C1Nc2ccccc2CN(CC2CC2)C12CCNCC2	·	i	·	i	·	·	·
O=C(NCc1cccnc1)c1nc(-c2ccc(Cl)cc2)c2ccccn12	0%	?	i	-23%	·	·	·
O=C1CC(c2ccccc2)N(C(=O)CNC(=O)Nc2ccc3c(c2)OCCO3)CCCCCN1 (stereo not drawn)	-2%	-2%	10µM*	-2%	15%	14%	?
COc1ccc(-c2cc(N3CCN(C(=O)c4ccc(Cl)cc4OC)CC3)n[nH]2)cc1	?	?	i	?	·	·	·
Cc1cccc(NC(=O)N2CCc3c(c4ccccc4n3C)C2)c1C	-3%	?	i	?	·	·	·
O=C(c1ccc(F)cc1)N1CCCC(C(=O)N2CCC(N3CCOCC3=O)CC2)C1 (stereo not drawn)	·	4%	·	-27%	·	·	·
Cc1ccc(NC(=O)N2CCC(CCNC(=O)c3ccc(F)cc3)CC2)cc1F	-28%	?	10µM*	?	21%	13%	?
COc1ccc(OC)c2nc(-c3cccc(Cl)c3)c(CN3CCCC(O)C3)cc12 (stereo not drawn)	-3%	?	i	?	·	·	·
O=C(N1CCOCC1)N1C2CCC1CN(c1ccc(C(F)(F)F)cc1)C2	·	?	·	14µM*	·	·	·	Npr1 antag conf=22µM*;NPR2 antag=22µM*;FLuc inh counter=5%;GloSensor cGMP=19µM*
Cc1ccc(-c2ncc(C(=O)Nc3ccccc3)c(-c3ccncc3)n2)cc1	-8%	?	i	-4%	·	·	·
COc1cc(C(=O)NC2CCCN(c3cc(-c4ccc(F)cc4)[nH]n3)C2)cc(OC)c1OC (stereo not drawn)	-10%	?	13µM*	?	23%	11%	?
N#Cc1c(-n2ncnc2-c2ccccc2Cl)sc2c1CCCCC2	·	·	·	·	30%	?	2.2µM*
COc1ccc2nc(-c3ccc(Oc4ccccc4)cc3)sc2c1	·	·	·	·	28%	?	11µM*
O=C(NC1CCCN(c2cc(-c3ccccc3)[nH]n2)C1)c1ccccc1 (stereo not drawn)	-21%	?	?	?	·	·	·
SMILES	hNpr1 antagonist	HEK cytotox	FLuc inh-1	NIH3T3 tox	FLuc SDR no ATP	FLuc SDR ATP	FLuc inh-2	others
COc1ccc(-n2ncc3c(NC4CCCC4)ncnc32)cc1	·	·	·	·	?	?	1.8µM*
COCCN1CCOC2(CCN([S+](=O)([O-])c3ccc(F)cc3F)CC2)C1=O	-8%[70.6 µM]	-17%[172 µM]	i	?	·	·	·
COc1cccc(C(=O)N2CCCN(c3cc(-c4ccc(Cl)cc4)[nH]n3)CC2)c1OC	11µM*	?	i	?	·	·	·	Npr1 antag conf=19µM*;NPR2 antag=17µM*;FLuc inh counter=5%;GloSensor cGMP=15µM*
O=C(Nc1cccc(Cl)c1)c1ccc2oc(-c3ccncc3)nc2c1	·	?	·	-23%	·	·	·
C=CCN1C[C@@H]2C[C@@H](C(=O)NC)N(C(=O)CC(C)(C)C)c3cccc(c32)[S+]1(=O)[O-]	·	-12%[57.5 µM]	·	?	·	·	·
CC(C)c1ccc(CN2CCC3(CC2)OCCN(c2ccc(F)cc2)C3=O)cc1	22µM*	?	i	?	·	·	·	Npr1 antag conf=35µM*;NPR2 antag=31µM*;FLuc inh counter=-2%[86.2 µM];GloSensor cGMP=35µM*
COc1ccccc1-c1[nH]nc2ncc(C(=O)NCc3ccccc3)nc12	2%[70.6 µM]	?	i	-29%[138 µM]	·	·	·

High-throughput results from PubChem.
